Among all 320,000 compounds or so, about 22,000 (6.9%) were called active. Another 27% or so got no clear call; they are omitted. Shown is part of a subset that was picked to be rich in actives. Values without a mark were called inactive. Calls come from the whole dose curve; as a rule, active = well fitted inhibition curve with a large enough effect; inconclusive = small, poorly fitted or top-dose-only effect, or another doubt; inactive = no such curve, though single readings can be large or run the other way.
experiment: Primary qHTS for delayed death inhibitors of the malarial parasite plastid, 96 hour incubation; conditions: P. falciparum luciferase reporter growth; series mostly up to 28.7 µM; activity change, negative = inhibition: at the top concentration
Excerpt: The goal of this screen is to discover new antimalarial compounds that act by inhibiting the development of the apicoplast in the malarial parasite Plasmodium falciparum. The biochemical processes that make this organelle essential for erythrocytic stage parasites are not well understood. However, antibiotics such as azithromycin and tetracycline, which target the apicoplast translational machinery, have a potent antimalarial effect.
We have developed a cell-based assay that measures parasite growth based on the expression of an integrated copy of a firefly luciferase reporter. To detect small molecules that cause this "delayed death" phenotype, erythrocytes infected with the luciferase-expressing parasites were incubated with compounds for either one or two generations, corresponding to 48 and 96 hours, respectively. Compounds that inhibit parasite growth in the second generation, but not the first, should be enriched in antimalarials that target the apicoplast. Growth inhibition is detected by a decrease in luciferase activity.
Assay Provider: David Fidock and Eric Ekland, Columbia University
Keywords: NIH Roadmap, MLPCN, MLI, MLSMR, qHTS, NCGC, qHTS, malaria, luciferase, viability
Four microliters of infected erythrocytes (2% hematocrit, 0.05% parasitemia final concentration) in culture medium were dispensed and the plates incubated for 96 hours at 37 C in 5% CO2. Two microliters of luciferase detection reagent was added and luminescence was detected by a ViewLux (PerkinElmer) reader.
% is set by controls: 0 for no effect and ±100 for the full control effect; potency is the fitted concentration of half-maximal effect.

Compound | Potency | activity change, negative = inhibition [%]
Cc1nc2ccccc2c(=O)n1-c1ccc(NS(=O)(=O)c2ccc(F)cc2F)cc1 | – | 17.4
O=C(Nc1nc(-c2ccncc2)cs1)C1COc2ccccc2O1 (configuration not stated) | – | 5.96
CN(CCC1CCOCC1)Cc1cn[nH]c1-c1ccc(-c2ccccc2)cc1 | 13.1 µM (active) | –
CC1CCN(C(=O)Cn2cc(C(=O)c3ccco3)c3ccccc32)CC1 | 10.4 µM (active) | –
O=C(CCNS(=O)(=O)c1ccc(Br)s1)NCc1ccccc1Cl | – | 3.9
Cc1ccc2c(c1)C1CN(C)CCC1N2C(=O)Cn1nnc(-c2ccccc2F)n1 (configuration not stated) | – | 27.2
COc1cccc(NC(=O)CCNS(=O)(=O)c2ccc3c(c2)oc(=O)n3C)c1 | 7.38 µM (active) | –
O=C(Nc1ccccc1C(=O)N1CCCCCC1)c1ccccc1Cl | – | 21.4
Cc1ccc(S(=O)(=O)N(C)CC(=O)NC2CCCC2)cc1 | – | -4.78
O=C(O)Cc1csc(NC(=O)CSc2nnnn2-c2ccc(O)cc2)n1 | – | 19.6
CN(C(=O)CSc1nnc(C2CC2)n1C)C1CCCc2ccccc21 (configuration not stated) | – | -43.7
CCOC(=O)C1(Cc2cccc(OC)c2)CCN(Cc2csc(C(C)=O)c2)CC1 | – | 20.7
O=C(COC(=O)C1CC2CCCC(C1)C2=O)NC(=O)c1ccccc1 (configuration not stated) | – | 11.2
CCN(CC)CCN(C(=O)c1cccc([N+](=O)[O-])c1)c1nc2ccc(OC)cc2s1 | – | 30.2
Cn1c(-c2sc3cc(C(F)(F)F)cnc3c2-c2ccccc2)n[nH]c1=S | – | -10.7
Cc1cc(C)n2nc(C(=O)OCC(=O)N(C)CC(=O)Nc3ccc(F)cc3)nc2n1 | – | 7.58
Cc1ccc(N2CC(C(=O)Nc3cc(Cl)ccc3-n3cncn3)CC2=O)cc1 (configuration not stated) | – | 19
CCOC(=O)Nc1sc(C(=O)N(C)C)c(C)c1C(=O)OCC | – | 207
CC(=O)Nc1ccc(-c2csc(NC(=O)Nc3ccccc3)n2)cc1 | – | -17
Cc1cc(C)cc(NC(=O)N2CCCCCCC2)c1 | – | -12.7
CCC(C)N1C(=O)S/C(=C/c2ccc(Sc3nc4ccccc4[nH]3)o2)C1=O (configuration not stated) | 1.65 µM (active) | –
Cn1c(=O)oc2cc(S(=O)(=O)NCCC(=O)NCc3ccccc3Cl)ccc21 | 10.4 µM (active) | –
O=C(Cc1cccs1)N/N=C/c1ccc(OCc2ccccc2)cc1 | 11.7 µM (active) | –
O=[N+]([O-])c1cc([N+](=O)[O-])c2cccnc2c1O | – | -7.46
O=C(O)C1CCC(CNS(=O)(=O)c2ccc(Br)cc2)CC1 (configuration not stated) | – | 2.75
COCCn1c(SCc2nc3cc(OC)c(OC)cc3c(=O)[nH]2)nnc1-c1ccncc1 | – | 40.9

Compound | Potency | activity change, negative = inhibition [%]
Cc1ccc(NC(=O)CCNS(=O)(=O)c2ccc3c(c2)oc(=O)n3C)cc1C | – | 14.7
O=C(COC(=O)c1cc(=O)[nH]c2ccccc12)NCc1cccc(Cl)c1 | – | -21.9
COc1ccc(CN2CCCC(N3CCc4ccccc4C3)C2)c(O)c1 (configuration not stated) | 8.28 µM (active) | –
COc1cccc(C(=O)NCCSc2ccc(Br)cc2)c1 | – | -24.1
CCOC(=O)c1sc(NC(=O)CCN2CCOCC2)c(C(=O)OCC)c1C | – | 22.1
Cc1cc(NC(=O)CN2CCC(O)(c3cccc(F)c3)CC2)no1 | – | 0
CC(C)OC(=O)CN1C(=O)C(=O)c2ccccc21 | 2.08 µM (active) | –
Cc1ccc(S(=O)(=O)n2nc(OC(=O)C(C)(C)C)cc2N)cc1 | – | 0
Cc1ccc2c(c1)C(c1ccccc1)N(C(=O)c1ccc(F)cc1)CC(=O)N2 (configuration not stated) | – | 24.6
CCn1nc(C)c(/C=N/NC(=O)Cc2ccc(Cl)cc2)c1C | – | 1.71
COc1cccc(-c2nn(C)c3sc(C(=O)N4CCN(c5ccccc5)CC4)cc23)c1 | – | -0.824
O=C(Nc1nnc(CCN2CCCCC2)s1)c1cccc(Cl)c1 | – | 29.8
Cc1ccnc(NC(=O)CCC(=O)N(CC(=O)NCCc2ccccc2)Cc2cccs2)c1 | – | 40.5
CCc1ccc(S(=O)(=O)NCC(O)COc2ccc(OC)cc2)cc1 (configuration not stated) | – | 30.5
Cc1ccc(C(=O)N2CC(=O)Nc3ccc(F)cc3C2c2ccc(F)cc2)cc1 (configuration not stated) | 1.47 µM (active) | –
Cc1cc(O)ccc1-c1cnc2ccccc2n1 | 2.62 µM (active) | –
CCN(CC)c1ccc(/C=N/NC(=O)CNC(=O)c2cccs2)cc1 | – | 34.7
CCc1ccc(NC(=O)COC(=O)c2cccs2)cc1 | – | -27.9
CCOc1ccc(CCNC(=O)COC(=O)C2CCN(c3ccc(C(F)(F)F)cn3)CC2)cc1OCC | – | -3.1
O=C(c1ccco1)N1CCN=C1SCc1cccc(Cl)c1 | 10.4 µM (active) | –
O=C(NCCCn1ccnc1)/C(=C\c1ccccc1F)NC(=O)c1ccccc1 | – | 22.2
Cc1ccc(N2C(=O)CC(N3CCSCC3)C2=O)c(C)c1 (configuration not stated) | – | 32.4
O=C1c2ccccc2S(=O)(=O)N1Cc1c(F)cccc1Cl | – | 2.02
O=C1CN(C(=O)c2ccccc2F)C(c2ccc(F)cc2)c2cc(F)ccc2N1 (configuration not stated) | – | 13
CCCCn1c(N)c(N(CCOC)C(=O)c2cccc(S(=O)(=O)N3CCCCC3)c2)c(=O)[nH]c1=O | – | -0.352
CCn1c(Cc2ccccc2)nnc1SCc1nc2ccccc2c(=O)[nH]1 | – | 9.46

Reference: PubChem BioAssay AID504834 (National Center for Advancing Translational Sciences (NCATS), 2011)
